Source: the supplement of paper PMC6555819

Tests used:
Experiment in all cases: PBM binding z-score (relative to random genomic background probes); higher = stronger binding; sequences stand for … in GC…GCGATTGACAGCGTAGAATGAAGG
[1] = test system: RARb homodimer (NR concentration 270 nM)
In short: (§1)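 Antibodies against each partner of ligand-free nuclear receptor dimers (one per run) detected binding on custom Agilent 4×180K protein-binding microarrays after 1 h incubation. The double-stranded probes had 34-nt variable regions carrying direct-repeat seeds, single-nucleotide variants, half-site ablations and random human genomic background sequences. Binding z-scores, from regression-normalized fluorescence, use the random background probes as reference.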

[2] = test system: RARg:RXRa (NR concentration 270 nM, RXRa partner concentration 90 nM)
In short: as §1

[3] = test system: RARg homodimer (NR concentration 270 nM)
In short: as §1

[4] = test system: RXRa DBDmut IVT, anti-RXR (DBD mutation: RXRa K156A/R161A, NR concentration 90 nM)
In short: as §1

[5] = test system: RXRa homodimer (NR concentration 180 nM)
In short: as §1

[6] = test system: THRa:RXRa (NR concentration 90 nM, RXRa partner concentration 90 nM)
In short: as §1

[7] = test system: THRa homodimer (NR concentration 90 nM)
In short: as §1

[8] = test system: VDR homodimer (NR concentration 270 nM)
In short: as §1

Sequence | PBM binding z-score [1] | PBM binding z-score [2] | PBM binding z-score [3] | PBM binding z-score [4] | PBM binding z-score [5] | PBM binding z-score [6] | PBM binding z-score [7] | PBM binding z-score [8]
AGAACCAGGGCAATGAGTTGATAGCACGGGTGGC | 0.48 | 0.321 | 0.673 | 0.0529 | 0.352 | 0.225 | -0.251 | 0.986
TCTAGCAGGCCAGAGGGTCTCTCAAGAGGTACGG | -0.406 | -0.564 | -0.595 | -0.155 | -0.223 | -1.48 | -0.98 | -0.83
CCTTACGGGTTAAGGTTATAGCACGGGTGGTACG | 1.42 | 1.43 | 0.999 | -0.691 | 2.18 | 2.64 | 1.75 | 0.766
ACTTACGGGTCAACTAGGTTATAGCACGCGTATA | 3.63 | 5.71 | 5.16 | 2.08 | 5.82 | 3.52 | 0.857 | 2.03
TGAATGAGGTTAAAGATCAGGGAACGTGGCGTCG | 0.677 | 2.23 | 1.12 | 1.61 | 3.81 | 2.5 | 0.44 | 0.484
ACTAGTTGGTCAGCTGAGGCCACACACAATTCGG | 1.35 | 0.493 | 1.14 | 0.0642 | 0.0882 | 3.64 | 1.45 | 0.0276
AGTCAAAGTTCAGGACGGGGTAACGTAAAGCACG | 3.27 | 5.09 | 4.51 | 2.98 | 3.43 | 3.8 | 1.55 | 2.58
CACGAAAGGTCGGTTGAGGTGAGTATACGGATAA | 2.56 | 2.89 | 3.15 | 0.785 | 2.36 | 5.03 | 1.69 | 0.932
CGTACTGGGCCACGAAAGGTCATTGATTCAGTGA | 4.58 | 4.97 | 4.48 | 0.97 | 5.18 | 3.83 | 1.09 | 2.78
AGTCAAAGTTAATCTAGGTAACGTAAGATATGCT | -0.203 | 0.152 | 0.434 | -0.168 | 0.0123 | 2.91 | 0.311 | -0.189
GCTGCTAGGTCAGCTTGGTCAGCTAACGGGTACG | 2.8 | 2.8 | 3.88 | 0.514 | 1.1 | 1.73 | 0.547 | -0.161
AGAAGGAGGTTATTAAGATCAGGGAATTGCGGTC | 1.32 | 0.881 | 0.837 | 0.39 | 1.36 | 1.18 | 0.884 | 1.23
GCGACTGGGGCAAAGCAGGCTACCATAAGGTTGG | 0.228 | 0.143 | 0.207 | -0.628 | 0.0152 | 1.59 | -0.688 | -0.862
CGTCCAAGGTCAAAGGTCAGTCAAGAGATGACGG | 5.67 | 8.89 | 8.17 | 4.11 | 10.3 | 4.85 | 2.87 | 3.58
GCAGCTAGGTCAGGTTGGTCAGCTAACGGGTACG | 2.83 | 2.31 | 3.77 | 0.319 | 1.04 | 1.57 | 0.4 | 0.351
TCTGCTAGGTCAGTTGGTCAGATAACGAGCTGCC | 2.62 | 2.67 | 3.55 | 0.564 | 1.03 | 1.38 | 0.154 | -0.455
GTTCCAAGGTGAATAGGTCGTTGATGAGTAGGCG | 2.22 | 2.74 | 1.76 | 0.23 | 1.72 | 2.4 | 0.975 | 0.742

Sequence | PBM binding z-score [1] | PBM binding z-score [2] | PBM binding z-score [3] | PBM binding z-score [4] | PBM binding z-score [5] | PBM binding z-score [6] | PBM binding z-score [7] | PBM binding z-score [8]
TCTTGTAGATCACCAGGTTAAGAAAGCTGGCCAA | 0.501 | 0.343 | -0.0575 | 1.03 | 1.06 | 1.06 | 0.422 | 0.245
CAGCCTAGGTCAGGGCCAGTATCGGAGGAACGTT | 2.85 | 3.16 | 4.2 | -0.106 | 1.55 | 1.96 | 0.58 | -0.476
CCAGACAGGTGAGGAGGTAACTCAGCCTCGATTA | 0.852 | 0.397 | 0.304 | -0.0213 | 0.216 | 0.684 | 0.59 | 0.177
TGAATAAGGTTATAAGATCAGGGAACGTTGCAAA | 0.682 | 1.59 | 1.14 | 0.444 | 1.89 | 1.79 | 0.426 | 0.135
ACTATTAGTTGAGACGAGGGCCACCGATAGGTTG | 0.318 | 0.392 | 0.514 | 0.0416 | 0.26 | -0.0155 | -0.379 | -0.0608
AGTCAAAGTTCAGGACGAGGTAACGCAAAGCACG | 3.22 | 4.76 | 4.54 | 2.81 | 3.06 | 3.75 | 1.73 | 1.73
CCTACTGGGCCACGAAAGGTCACTGATTCAGTGA | 4.67 | 4.7 | 4.98 | -0.0819 | 4.93 | 3.84 | 1.03 | 0.962
CCTTACGGGTCACTGAGAGGTTATAGCATTTGGA | 3.75 | 6.72 | 4.64 | 1.75 | 5.62 | 3.46 | 0.613 | 1.78
CTACCAAGGTGAACAAGGTCGTAGATTACTATTC | 1.98 | 2 | 1.6 | 0.741 | 2.24 | 3.24 | 1.88 | 1.72
CCTTACGAGTCACTCCAGGTTATAGCATCGGAGT | 0.938 | 0.686 | 0.863 | 0.584 | 0.475 | 3.69 | 1.07 | 0.838
ATCAAAAGGTCGTGAGGTGAGTATACAGAAAGGC | 3.41 | 4.87 | 4.4 | 1.25 | 5.51 | 3.49 | 1.89 | 1.49
CCTACTGGGCCAGAAAGGTCATTGATGCCGATAA | 4.36 | 4.7 | 4.43 | 0.0732 | 5.18 | 2.88 | 0.378 | 2.56
CCTGCTAGGTCAATTGTCAGCTAAAGCAGCTCGC | 2.38 | 3.24 | 3.98 | 1.77 | 1.41 | 2.02 | 0.418 | -0.128
CCTAGTTGGTCAGTAGGTCACACACCGGATATGA | 3.59 | 3.58 | 3.25 | 0.459 | 2.79 | 2.1 | 1.32 | 1.29
CTCGAAAGGTCGTGCTAAGGTGAGTATACCAAAC | 3.37 | 6.03 | 4.31 | 2.01 | 5.25 | 4.61 | 1.79 | 1.29
CCAACTGGGCCATCAGGTCATTGATATCAACGTT | 2.79 | 2 | 2.2 | 0.763 | 1.46 | 3.19 | 3.32 | 2.04
GATACAGGGTCAGCTAGAGGCCAGACTATGGAAA | 3.59 | 6.62 | 4.83 | 0.964 | 4.23 | 3.1 | 0.411 | 0.781
